The record followed here is a collection of fitness landscapes (doi:10.1126/science.1257360).

The full ranking holds about 140,000 sequences; the median of “enrichment ratio after two sorts for PhoP signalling” is about 0, and the highest 2% start at about 11. The sample holds the highest values, similar sequences and a random draw of the others, so the mix is not that of the screen. A value given as a limit tells only on which side of the number the result lay.

The labels stand for the following.
B1: PhoQ; a variant is named by its letters at X, in order, P23837 (parent)
chain: MKKLLRLFFPLSLRVRFLLATAAVVLVLSLAYGMVALIGYSVSFDKTTFRLLRGESNLFYTLAKWENNKLHVELPENIDKQSPTMTLIYDENGQLLWAQRDVPWLMKMIQPDWLKSNGFHEIEADVNDTSLLLSGDHSIQQQLQEVREDDDDAEMTHSVAVNVYPATSRMPKLTIVVVDTIPVELKSSYMVWSWFIYVLSANLLLVIPLLWVAAWWSLRPIEALAKEVRELEEHNRELLNPATTRELTSLVRNLNRLLKSERERYDKYRTTLTDLTHSLKTPLXXLQXXLRSLRSEKMSVSDAEPVMLEQISRISQQIGYYLHRASMRGGTLLSRELHPVAPLLDNLTSALNKVYQRKGVNISLDISPEISFVGEQNDFVEVMGNVLDNACKYCLEFVEISARQTDEHLYIVVEDDGPGIPLSKREVIFDRGQRVDTLRPGQGVGLAVAREITEQYEGKIVAGESMLGGARMEVIFGRQHSAPKDE

In the assay the parent is B1. Kind of assay: enrichment ratio after two sorts for PhoP signalling (ratio (wild type AVST 3.29)); higher = more functional. The following applies: with PhoP (E. coli).
With VRSK, the enrichment ratio is no more than 0.25.

On to LRNP, for which the enrichment ratio is no more than 0.25.

AMGN: the enrichment ratio was found to be 1.38.

As for QRDR, the enrichment ratio was no more than 0.25.

As for FIYI, the enrichment ratio is no more than 0.25.

On to ITNW, for which the enrichment ratio is no more than 0.25.

With WLSG, the enrichment ratio is no more than 0.25.

As to FDMD, the enrichment ratio was no more than 0.25.

Regarding MVGW, the enrichment ratio was no more than 0.25.

Regarding DRLW, the enrichment ratio is no more than 0.25.

Take GNLL: the enrichment ratio was found to be 15.3.

For QCLL, the enrichment ratio came to 2.35.

With NILL, the enrichment ratio came to 0.938.

Consider KCLL, for which the enrichment ratio is no more than 0.25.

Consider WILL, for which the enrichment ratio was no more than 0.25.

Turning to GICL, the enrichment ratio amounted to 9.48.

Turning to NPLL, the enrichment ratio was no more than 0.25.

Take LNLL: the enrichment ratio was no more than 0.25.

As to GILL, the enrichment ratio was 18.2.

In the case of LTLL, the enrichment ratio turned out to be 3.06.

As for GCLL, the enrichment ratio came out at 18.3.

GTLL: the enrichment ratio is 12.4.

TKDY: the enrichment ratio is no more than 0.25.

Consider KPVK, for which the enrichment ratio is no more than 0.25.

On to ICMI, for which the enrichment ratio was no more than 0.25.

Take SFHP: the enrichment ratio was no more than 0.25.

As for YHHD, the enrichment ratio is no more than 0.25.

In the case of AQVH, the enrichment ratio turned out to be 7.73.

GEFP: the enrichment ratio is no more than 0.25.

For VRNY, the enrichment ratio was no more than 0.25.

GALL: the enrichment ratio was found to be 13.8.

SKLL: the enrichment ratio came out at 14.

Take GIAL: the enrichment ratio is 13.

With GNAL, the enrichment ratio was determined as 7.59.

GAAL: the enrichment ratio is no more than 0.25.

For the variant SKLT, the enrichment ratio was 4.23.

With HILL, the enrichment ratio is no more than 0.25.

Turning to YALL, the enrichment ratio was determined as 10.6.

As to WKIW, the enrichment ratio is no more than 0.25.

Take PCAY: the enrichment ratio is no more than 0.25.

QHAW: the enrichment ratio is no more than 0.25.

For the variant LSTI, the enrichment ratio was no more than 0.25.

Regarding GWLL, the enrichment ratio is no more than 0.25.

Take KRIA: the enrichment ratio is no more than 0.25.

On to FCYK, for which the enrichment ratio is no more than 0.25.

With PGQT, the enrichment ratio is no more than 0.25.

Turning to QFAV, the enrichment ratio was no more than 0.25.

As to FDWQ, the enrichment ratio is no more than 0.25.

Consider SGCY, for which the enrichment ratio amounted to 10.6.

Take WICR: the enrichment ratio is no more than 0.25.

For WICV, the enrichment ratio is no more than 0.25.

As for AHMR, the enrichment ratio was no more than 0.25.

In the case of NICR, the enrichment ratio is no more than 0.25.

As for AICV, the enrichment ratio amounted to 15.3.

Consider NICI, for which the enrichment ratio is no more than 0.25.

Regarding NIWM, the enrichment ratio was no more than 0.25.

Consider KKMR, for which the enrichment ratio is no more than 0.25.

Take AICR: the enrichment ratio came to 11.2.

On to ADCV, for which the enrichment ratio is no more than 0.25.

AIMR: the enrichment ratio turned out to be 16.6.

Consider NICK, for which the enrichment ratio was 14.4.

On to IVKK, for which the enrichment ratio was no more than 0.25.

On to LSQL, for which the enrichment ratio was no more than 0.25.

Turning to TSAF, the enrichment ratio is 7.11.

PIGM: the enrichment ratio was no more than 0.25.

For AIWM, the enrichment ratio was no more than 0.25.

With AHYP, the enrichment ratio was no more than 0.25.

As for NICS, the enrichment ratio is no more than 0.25.

Consider AIYP, for which the enrichment ratio stood at 12.7.

For ADYP, the enrichment ratio is no more than 0.25.

On to WICS, for which the enrichment ratio is no more than 0.25.

Regarding AICK, the enrichment ratio was determined as 24.4.

As for AICS, the enrichment ratio is 18.9.

Turning to AICI, the enrichment ratio stood at 16.9.

Turning to AIGM, the enrichment ratio is 8.76.

Take AICA: the enrichment ratio stood at 3.23.

With AILH, the enrichment ratio was 3.54.

For MWPS, the enrichment ratio was no more than 0.25.

Consider VCLF, for which the enrichment ratio came to 0.991.

Consider LARM, for which the enrichment ratio is no more than 0.25.

Consider VEST, for which the enrichment ratio turned out to be 4.04.

For the variant APVK, the enrichment ratio was no more than 0.25.

For HAAR, the enrichment ratio was no more than 0.25.

Consider AICE, for which the enrichment ratio is 14.2.

AIIE: the enrichment ratio was no more than 0.25.

With AHCE, the enrichment ratio was no more than 0.25.

Regarding HKRT, the enrichment ratio is no more than 0.25.

Turning to NRGY, the enrichment ratio is no more than 0.25.

Take DMWC: the enrichment ratio was no more than 0.25.

Regarding MNAS, the enrichment ratio worked out at 6.24.

In the case of TNAE, the enrichment ratio was no more than 0.25.

Turning to ANAE, the enrichment ratio is no more than 0.25.

Turning to SNAE, the enrichment ratio amounted to 7.95.

Take TNAS: the enrichment ratio was found to be 13.9.

For the variant AKAV, the enrichment ratio was 0.73.

Regarding TNAV, the enrichment ratio came to 27.6.

For SNAV, the enrichment ratio turned out to be 12.6.

Regarding SQAV, the enrichment ratio is 6.43.

Consider MNAV, for which the enrichment ratio came out at 2.67.

ANAV: the enrichment ratio worked out at 14.3.

As to TNAT, the enrichment ratio was determined as 11.

Take VMEP: the enrichment ratio is no more than 0.25.

In the case of SHGD, the enrichment ratio was no more than 0.25.

Consider NFGC, for which the enrichment ratio was no more than 0.25.

As to DFHC, the enrichment ratio is no more than 0.25.

Regarding QAAF, the enrichment ratio was no more than 0.25.

Turning to RPYT, the enrichment ratio was no more than 0.25.

With TNAA, the enrichment ratio stood at 13.7.

For TNAD, the enrichment ratio is no more than 0.25.

As for ANNT, the enrichment ratio is no more than 0.25.

As to MNAA, the enrichment ratio is 8.61.

As to ANLT, the enrichment ratio is 4.56.

As to ANAT, the enrichment ratio is 17.7.

On to HRYS, for which the enrichment ratio was no more than 0.25.

In the case of LMNM, the enrichment ratio was no more than 0.25.

Consider NMWP, for which the enrichment ratio was no more than 0.25.

For SAAM, the enrichment ratio came to 7.53.

Turning to SAQP, the enrichment ratio is no more than 0.25.

On to SACK, for which the enrichment ratio is 0.562.

On to KACQ, for which the enrichment ratio is no more than 0.25.

As to SACE, the enrichment ratio worked out at 11.7.

For SACQ, the enrichment ratio turned out to be 13.5.

As to SAMD, the enrichment ratio is no more than 0.25.

Turning to SACI, the enrichment ratio was determined as 13.7.

SAPE: the enrichment ratio is no more than 0.25.

As for WVWC, the enrichment ratio was no more than 0.25.

For the variant YMTW, the enrichment ratio was no more than 0.25.

As to YYYE, the enrichment ratio is no more than 0.25.

For the variant RLRN, the enrichment ratio was no more than 0.25.

SGRV: the enrichment ratio was no more than 0.25.

In the case of LAQI, the enrichment ratio is no more than 0.25.

As for PTQI, the enrichment ratio was no more than 0.25.

As to LQQI, the enrichment ratio is no more than 0.25.

Turning to TQRI, the enrichment ratio was no more than 0.25.

In the case of SHQI, the enrichment ratio is no more than 0.25.

As to TAQI, the enrichment ratio stood at 23.7.

Turning to TQQI, the enrichment ratio turned out to be 11.5.

Regarding NHQI, the enrichment ratio was no more than 0.25.

Regarding KQQI, the enrichment ratio was no more than 0.25.

Regarding TKQI, the enrichment ratio came to 17.5.

On to TAPA, for which the enrichment ratio is no more than 0.25.

Regarding THQI, the enrichment ratio is 24.1.

As for IYTC, the enrichment ratio is no more than 0.25.

In the case of SRID, the enrichment ratio was no more than 0.25.

Turning to LRCL, the enrichment ratio was no more than 0.25.

In the case of VTSC, the enrichment ratio is no more than 0.25.

As to QCKT, the enrichment ratio is no more than 0.25.

In the case of MFMN, the enrichment ratio is no more than 0.25.

Turning to YQKV, the enrichment ratio was no more than 0.25.

Regarding GKEW, the enrichment ratio was no more than 0.25.

As for KSQI, the enrichment ratio is no more than 0.25.

For the variant TLQI, the enrichment ratio came to 14.7.

As for KAQI, the enrichment ratio was no more than 0.25.
